Potency data for 103 molecules are collected here from PubChem BioAssay AID924 (National Center for Advancing Translational Sciences (NCATS), 2007).

The campaign covered roughly 130,000 compounds. About 1,200 (0.92%) were called active. Inconclusive results (about 3%) are left out. Calls follow the shape of the dose curve; as a rule, active = well fitted cell-killing curve with a large enough effect; inconclusive = small, poorly fitted or top-dose-only effect; inactive = no such curve, though single readings can be large or run the other way. What follows is part of a selection rich in actives, with near analogues and random picks from the rest. Where a call stands in place of a potency, no number is given.
Potency is read from the fitted curve at half-maximal effect.

This experiment can be described thus: qHTS Screen for Compounds that Selectively Target Cancer Cells with p53 Mutations: Cytotoxicity of p53ts Cells at the Permissive Temperature. Also: nearly all actives have a fitted effect of over 55% in size. The settings on record: H1299-p53A138V at 32C, ATP luminescence viability, 24 h; series mostly up to 46.1 µM. In outline: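 Cells: H1299 p53ts (A138V), 600/well, pre-incubated 16–30 h at 37C. Cpd up to 46 uM, 24 h, 32C. Readout: ATPlite luminescence, 20 min RT. Normalization: DMSO vs tamoxifen 100 uM. AC50 by Hill equation.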
On the technique in general: qHTS replaces the single test concentration by a dilution series.
Consider `Cc1ccccc1NC(=O)c1ccccc1`, for which the Potency result was “inactive”.
`Cc1ccnc(NC(=O)c2ccc(NC(=O)c3ccco3)cc2)c1`: the Potency entry was “inactive”.
To `COc1ccc(C(CCN(Cc2ccc(OC)c(OC)c2)C(=O)CCl)c2ccccc2)cc1` (stereo not drawn) belongs 5.01 µM (active); to `COc1ccc(CNC(=O)c2ccc3c(O)c(S(=O)(=O)c4ccccc4)c(=O)[nH]c3c2)cc1`, “inactive”.
The result for `CCn1cc(C(=O)NCCc2ccccc2)c(=O)c2cc(S(=O)(=O)N3CCCCCC3)ccc21` reads “inactive”; that for `Cc1ccccc1-n1c(C)cc(/C=C2\NC(=O)NC2=O)c1C`, 15.8 µM (active).
As to `Cc1nn2c(=O)cc(COC(=O)c3cccc(NC(=O)COc4ccccc4Cl)c3)nc2s1`, the Potency was 10 µM (active).
The result for `Cc1nnc(NC(=O)CSc2nc3c([nH]c4ccccc43)c(=O)n2-c2cccc(Cl)c2)s1` reads “inactive”; that for `Cc1ccc(-c2nc(S(=O)(=O)c3ccc(C)cc3)c(N3CCCCCC3)o2)cc1`, “inactive”.
In the case of `O=C(CSc1oc(-c2ccc(F)cc2)nc1S(=O)(=O)c1ccc(Br)cc1)NC1CCCCC1`, the Potency result is “inactive”.
The result for `O=C(CCc1ccccc1)Nc1cccc(-c2nnc(-c3ccco3)o2)c1` reads “inactive”.
With `COc1ccccc1CN1CCC(CNC(=O)c2cnn(-c3ccccc3Cl)c2C2CCN(C(=O)OC(C)(C)C)CC2)CC1`, the Potency result is “inactive”.
To `CCc1ccc(NC(=O)CN2C(=O)C(c3ccccc3)=NC23CCCCCC3)cc1` belongs “inactive”; to `CCCCOc1ccc(NC(=O)c2cc3c(n(-c4ccc(Cl)cc4)c2=O)CCCC3=O)cc1`, “inactive”.
Take `Cc1nc(-c2ccc(NC(=O)c3cccs3)cc2)cs1`: the Potency was 1.26 µM (active).
The result for `CC(C)Sc1oc(-c2cccs2)nc1S(=O)(=O)c1ccc(Cl)cc1` reads “inactive”.
With `Cn1c(=O)c(C(=O)O)nn(-c2ccccc2)c1=O`, the Potency result is “inactive”.
Take `COc1ccc(N2C(=O)CSC23C(=O)N(Cc2cccc(F)c2)c2ccccc23)cc1Cl` (stereo not drawn): the Potency entry is “inactive”.
The result for `COc1cc(OC)c(OC)cc1/C=C/c1nc2cc3ccccc3cc2c(=O)n1-c1ccc(F)c(Cl)c1` reads “inactive”; that for `Cc1c(Cl)cccc1NC(=O)c1noc2c1CCCC2`, “inactive”; that for `CCOc1ccc(-c2nnc(-c3ccco3)o2)cc1`, 10 µM (active).
With `CCOCCCNC(=O)c1ccc2nc(CCc3ccccc3)oc2c1`, the Potency entry is “inactive”.
`CC(C)c1ccc(NC(=O)C2CCN(c3nc(-c4ccc(C(C)C)cc4)no3)CC2)cc1`: the Potency entry was “inactive”.
In the case of `CCOc1ccccc1NC(=O)CN1CCCN(Cc2cccc(Cl)c2)S1(=O)=O`, the Potency entry was “inactive”.
`O=C(Nc1cccnc1)c1ccc2c(c1)OCO2`: the Potency entry was “inactive”.
Take `COc1ccc(OC)c(-c2noc(N3CCN(c4cc(Cl)ccc4C)CC3)n2)c1`: the Potency entry is “inactive”.
As to `CN(C)c1ccc(-c2nc(NCCN3CCOCC3)c3ccccc3n2)cc1`, the Potency is 12.6 µM (active).
`Cc1ccc2cc3cc(C(=O)N4CCCCCC4)oc3nc2c1`: the Potency is 10 µM (active).
For `COc1ccccc1CNC(=O)c1ccc(NC(=O)N2CC(C)Sc3ccccc32)cc1` (stereo not drawn), the Potency entry was “inactive”.
Turning to `COc1ccc(NC(=O)NC(C)c2c(-n3cccc3)sc(C)c2C)cc1OC` (stereo not drawn), the Potency entry is “inactive”.
Consider `CCOc1ccc(NC(=O)c2ncoc2-c2ccco2)cc1`, for which the Potency is 12.6 µM (active).
Regarding `CCN1CCN(Cc2c(O)ccc3oc(C)c(C(=O)Nc4ccc(C)cc4C)c23)CC1`, the Potency entry is “inactive”.
Regarding `CCc1ccc(-c2nnn(Cc3nn[nH]n3)n2)cc1`, the Potency result was “inactive”.
For the molecule `CCOc1ccc(-c2nonc2NC(=O)c2oc3ccc(C)cc3c2C)cc1OCC`, the Potency result is “inactive”.
For `COc1ccc(-n2ncc3c(N4CCc5ccccc54)ncnc32)cc1`, the Potency entry is “inactive”.
Turning to `CCC1(C)CC(=O)c2c(ccc3oc(C(=O)Nc4ccc(C(C)=O)cc4)c(C)c23)O1` (stereo not drawn), the Potency result was “inactive”.
Regarding `Cc1ccc2nc(N3CCN(c4cccc(Cl)c4)CC3)c3nnnn3c2c1`, the Potency result is “inactive”.
On to `CCOc1ccc(C(=O)Nc2ccncc2)cc1`, for which the Potency result is “inactive”.
The result for `COc1ccc(-c2cc3ccc(OCc4nn[nH]n4)cc3oc2=O)cc1` reads 10 µM (active); that for `CCOc1ccc(CNCCSc2nnnn2C)cc1`, “inactive”.
Take `COc1ccc(NC(=O)c2sc3nc[nH]c(=O)c3c2C)cc1`: the Potency entry is “inactive”.
Regarding `COc1ccc(CNC(=O)c2ccc(NC(=O)N3CC4CCCN4c4ccccc43)cc2)cc1` (stereo not drawn), the Potency result is “inactive”.
The result for `Cc1cccc(-n2ncc3c(N4CCc5ccccc54)ncnc32)c1` reads “inactive”.
The result for `CC(C)c1ccc(NC(=O)c2ccc3c(O)c(S(=O)(=O)c4ccccc4)c(=O)[nH]c3c2)cc1` reads 12.6 µM (active).
The result for `CCNC(=O)c1cc2n(n1)CCCN(Cc1ccc(C)cc1)C2=O` reads “inactive”; that for `COc1ccc(-n2c(=O)c3c(c4cc(OC)ccc4n3C)n(Cc3cccc(C)c3)c2=O)cc1`, “inactive”; that for `COc1c2c(cc3occ(-c4ccc5c(c4)OCO5)c(=O)c13)OC(C)(C)C=C2`, 10 µM (active).
As to `Cc1nc2nc(SCC(=O)NC3CCC(C)CC3)nn2c(C)c1Cc1ccccc1Cl` (stereo not drawn), the Potency result is “inactive”.
To `CCCCn1c(=N)c(S(=O)(=O)c2ccccc2)cc2c(=O)n3cccc(C)c3nc21` belongs “inactive”.
For `O=C(Cn1nnc(-c2ccccc2)n1)NCc1ccccc1`, the Potency result was “inactive”.
The result for `CCOc1ccccc1C(=O)NCC(c1ccc(N(C)C)cc1)N1CCCC1` (stereo not drawn) reads “inactive”; that for `CCC(=O)Oc1cccc(C(=O)Nc2ccc(-c3nnc(-c4ccco4)o3)cc2)c1`, “inactive”.
As to `O=C(Nc1cccnc1)c1noc2c1CCCCC2`, the Potency was 12.6 µM (active).
The result for `COC(=O)c1nc2ccccc2s1` reads “inactive”; that for `Cc1ccc(F)cc1NC(=O)c1cccc(N(C)C)c1`, “inactive”; that for `Cc1ccccc1Nc1nn2c(=O)c3ccc(C(=O)NCCc4ccc(Cl)cc4)cc3nc2s1`, 15.8 µM (active).
Regarding `COc1ccc(NC(=O)c2c(C)oc3c2CCCC3)cc1`, the Potency entry is “inactive”.
With `CCOC(=O)N1CCc2c(sc(NCc3cccc(F)c3)c2C(=O)Nc2ccccc2OCC)C1`, the Potency entry is “inactive”.
For the molecule `CCN(CC)S(=O)(=O)c1cccc(C(=O)Nc2ccccc2)c1`, the Potency entry is “inactive”.
The result for `CCOc1ccc(NC(=O)Nc2cc(C)on2)cc1` reads “inactive”; that for `Cc1cc(C)c(NC(=O)CCc2c(C)nc3c(c(C)nn3C(C)(C)C)c2C)c(C)c1`, “inactive”; that for `CCc1ccc2ncc3c(-c4ccc(C)cc4)nn(CC(=O)NCc4ccccc4)c3c2c1`, “inactive”.
With `CCc1ccc(NC(=O)CN2CCSc3ccc(S(=O)(=O)N4CCCC4)cc32)cc1`, the Potency result is “inactive”.
Consider `COc1ccc(C(=O)Nc2onc3c2CCCC3)cc1`, for which the Potency is 10 µM (active).
The result for `O=C(Nc1cccc(NC(=O)c2ccco2)c1)c1cnccn1` reads “inactive”.
`Cc1ccc(-c2cnc(NCc3ccc(C(C)C)cc3)n2C)cc1`: the Potency result was “inactive”.
For the molecule `COc1ccc(-c2onc(C)c2C)cc1S(=O)(=O)NCC1CCN(Cc2cccc(F)c2)CC1`, the Potency entry was “inactive”.
The result for `COC(=O)c1cc(NC(=O)CCc2c(C)nc3c4c(C)cc(C)nc4nn3c2C)cc(C(=O)OC)c1` reads “inactive”; that for `CCc1ccccc1NC(=O)Cc1ccc(NC(=O)N2CCCCc3ccccc32)cc1`, “inactive”; that for `Cc1ccc(NC(=O)c2nc(S(=O)(=O)Cc3cccc(C)c3)ncc2Cl)cc1`, 17.8 µM (active).
With `Cc1ccc(S(=O)(=O)/N=C(/Nc2ccccn2)c2ccc(Cl)cc2)cc1`, the Potency entry was “inactive”.
Consider `CC(=O)Nc1ccc(NC(=O)c2cc3sccc3n2Cc2ccc(F)cc2)cc1`, for which the Potency entry is “inactive”.
Regarding `Cn1c(=NC(=O)CSCC(=O)N2CCOCC2)sc2ccccc21`, the Potency entry is “inactive”.
With `O=C(Cn1c(=O)nc(-c2ccccc2)c2cc(Cl)ccc21)NCc1ccc(Cl)cc1`, the Potency is 10 µM (active).
In the case of `Cn1c(=NC(=O)CSCC(=O)N2CCCCC2)sc2ccccc21`, the Potency result was “inactive”.
For the molecule `CCC(CC)c1nnc(NS(=O)(=O)Cc2ccccc2)s1`, the Potency entry is “inactive”.
As to `Cc1cccc(N2CCN(C(=O)CCn3c(=O)c4cccn4c4cccnc43)CC2C)c1` (stereo not drawn), the Potency entry is “inactive”.
To `COc1ccc(-c2ccc(=O)n(CC(=O)Nc3ccc(Br)cc3F)n2)cc1` belongs “inactive”; to `CCOc1ccccc1NC(=O)c1ccc2c(c1)CCN2S(=O)(=O)c1ccc(C)cc1`, “inactive”; to `Cc1ccc(S(=O)(=O)c2nc(-c3ccco3)oc2SCC(=O)Nc2ccc(F)cc2)cc1`, “inactive”.
To `O=C1Nc2c(Br)cc(Br)cc2C1(O)N1CCOCC1` (stereo not drawn) belongs 12.6 µM (active); to `COc1ccc2nc(Nc3nc4cc5c(cc4s3)OCCO5)sc2c1`, “inactive”; to `O=C(c1ccc(Cl)cc1)n1nc(-c2cccnc2)nc1NCc1ccc(F)cc1`, “inactive”.
In the case of `CCN(CC)c1ccc(NC(=O)CN2CCN(CC(=O)Nc3ccc(Cl)cc3)CC2)cc1`, the Potency entry was “inactive”.
With `O=C1CCCc2cc(S(=O)(=O)N3CCCC(C(=O)NCc4ccccc4)C3)ccc2N1` (stereo not drawn), the Potency result was “inactive”.
To `CCOc1ccc(NC(=O)CSc2c3c(nc4ccccc24)CCCC3)cc1` belongs 22.4 µM (active); to `CCc1cc2c(cc3c(=O)n(CC(=O)NCc4cccc(Cl)c4)nc(CC)n32)s1`, “inactive”; to `COc1ccccc1CNC(=O)C(=O)NCC(c1cccs1)S(=O)(=O)c1cccs1` (stereo not drawn), “inactive”.
To `COc1ccc(-n2ncc3c(N4CCCc5ccccc54)ncnc32)cc1` belongs 10 µM (active); to `O=C(CN1C(=O)c2cccnc2Oc2ccc(Cl)cc21)NCCc1ccccc1`, “inactive”.
The result for `CCc1ccc(CNC(=O)C2CCN(c3nn4cc(-c5ccc(F)cc5)nc4s3)CC2)cc1` reads “inactive”; that for `COc1ccc(C2CC(=O)N(Cc3ccccc3C)c3c2c(C)nn3-c2nc(C)cc(C)n2)c(OC)c1` (stereo not drawn), “inactive”; that for `Fc1ccc2nc(N3CCCCC3)sc2c1`, “inactive”.
In the case of `COc1ccc2c(c1)CCc1c(C(=O)Nc3cc(C)ccc3O)noc1-2`, the Potency result is “inactive”.
Consider `O=C(O)CSCc1nc2ccccc2s1`, for which the Potency result was “inactive”.
In the case of `CC1CCc2noc(NC(=O)c3ccc([N+](=O)[O-])cc3)c2C1` (stereo not drawn), the Potency result was “inactive”.
The result for `Cc1ccc2nc(COc3cccc(NC(=O)Nc4ccc(C)c(Cl)c4)c3)cc(=O)n2c1` reads “inactive”.
`CCN(C(=O)Cn1c(=O)nc(-c2ccccc2)c2cc(Cl)ccc21)c1cccc(C)c1`: the Potency entry is “inactive”.
To `CCOc1ccccc1N(CC)C(=O)c1cc2ccc3cccnc3c2[nH]1` belongs “inactive”.
In the case of `Cc1ccc(C(=O)Nc2ccc3[nH]c(=O)c(=O)[nH]c3c2)cc1`, the Potency entry was “inactive”.
For the molecule `CC1(C)CC(=O)c2cc(OCC(=O)NCC3CCCO3)ccc2O1` (stereo not drawn), the Potency result is “inactive”.
Turning to `OCCCN1c2ccccc2Nc2nnc(-c3ccccc3)cc21`, the Potency was 12.6 µM (active).
In the case of `O=C(Nc1nnc(S(=O)(=O)N2CCCCCC2)s1)c1cccc(Br)c1`, the Potency result was “inactive”.
